# A number with no mark means an inactive call. Records with an inconclusive call do not appear. Where a call stands in place of a potency, no number is given. Calls of active or inactive are those of the source. Unless noted, the call rests on the fitted dose curve; in most records, active means well fitted curve in the direction sought with a large enough effect; inconclusive means small, poorly fitted or top-dose-only effect, or another doubt; inactive means no such curve, though single readings can be large; an effect the other way counts as inactive or inconclusive.
# Assays:
# PA-1 = test: Primary qHTS to identify gynecologic anti-cancer compounds using libraries of approved drugs and bioactive compounds (AID 1345084); conditions: Gynecologic cancer cell panel viability, ATPlite luminescence, 48 h; series mostly up to 57.5 µM; further: nearly all actives have a fitted effect of over 55% in size; further: potency means the concentration at half of the fitted maximal effect
# In short: (§1)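 In this quantitative HTS, cell killing is estimated from loss of ATP-dependent luciferase light. Cells see five compound concentrations over a 48 h exposure.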
# SKOV3 = test: as above; conditions: Gynecologic cancer cell panel viability, ATPlite luminescence, 48 h; series mostly up to 57.5 µM
# In short: as §1
# Tov112D = test: as above; conditions: Gynecologic cancer cell panel viability, ATPlite luminescence, 48 h; series mostly up to 57.5 µM
# In short: as §1
# Tov-21-G = test: as above; conditions: Gynecologic cancer cell panel viability, ATPlite luminescence, 48 h; series mostly up to 57.5 µM
# In short: as §1
# [1] = biological target: Nuclear receptor subfamily 1 group I member 2 (Rattus norvegicus) (UniProt Q9R1A7); test: qHTS assay for small molecule activators of the rat pregnane X receptor (rPXR) signaling pathway (AID 651751; call rule not given here); conditions: rPXR reporter cells, luciferase (One-Glo), 24 h
# Chain of Nuclear receptor subfamily 1 group I member 2 (Rattus norvegicus) (Q9R1A7 whole entry, looked up): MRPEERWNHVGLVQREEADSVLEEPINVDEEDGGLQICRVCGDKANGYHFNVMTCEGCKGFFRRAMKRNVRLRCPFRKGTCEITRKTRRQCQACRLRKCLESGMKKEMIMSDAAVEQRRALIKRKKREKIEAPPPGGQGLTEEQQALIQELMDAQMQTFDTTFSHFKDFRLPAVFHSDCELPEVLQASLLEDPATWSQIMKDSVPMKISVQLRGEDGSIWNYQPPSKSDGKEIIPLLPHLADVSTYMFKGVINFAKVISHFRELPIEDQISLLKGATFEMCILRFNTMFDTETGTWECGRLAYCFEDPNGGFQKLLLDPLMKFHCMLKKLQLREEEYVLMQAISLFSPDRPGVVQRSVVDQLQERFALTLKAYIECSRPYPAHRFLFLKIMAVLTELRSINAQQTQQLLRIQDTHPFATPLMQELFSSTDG
# [2] = qHTS assay for small molecule activators of the human pregnane X receptor (PXR) signaling pathway (AID 720659; call rule not given here)
# [3] = qHTS assay to identify inhibitors of the type 1 interferon - major histocompatibility complex class I in skeletal muscle: Counter screen cell viability and HiBit confirmation (AID 1347412); conditions: iHSKM muscle cells + IFN-b, HiBiT or CellTiter-Glo, 24 h; further: potency means the concentration at half of the fitted maximal effect; nearly all actives have a fitted effect of over 60% in size
# In short: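 After 24 h with human IFN-beta (4 ng/ml) and compound titrations (top 46 uM final, 1:3, 12 points), HLA-B HiBit myoblasts were lysed for either Nano-Glo HiBiT luminescence or CellTiter Glo viability on paired plates.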
smiles,measurement,setting,value
Cc1cnc(Nc2ccc(F)cc2Cl)nc1-c1c[nH]c(C(=O)NC(CO)c2cccc(Cl)c2)c1 (configuration not stated),Potency,PA-1,8.91 µM (active)
same,Potency,SKOV3,inactive
same,Potency,Tov112D,inactive
CC(=O)O[C@@H]1CC(C)=C2[C@H]1[C@H](C)CC[C@H]2/C=C(\C)C(=O)O,Potency,PA-1,inactive
same,Potency,SKOV3,inactive
same,Potency,Tov-21-G,inactive
same,Potency,Tov112D,inactive
same,max response,[1],-4.19%
same,outcome,[2],inactive
COc1cc(O)cc(C)c1C(=O)O[C@@H]1[C@H](O)[C@@H](CO)O[C@H]1n1ccc(=O)[nH]c1=O,Potency,PA-1,3.98 µM (active)
same,Potency,SKOV3,inactive
same,Potency,Tov112D,inactive
CO[C@H]1C[C@@H]2CC[C@@H](C)[C@@](O)(O2)C(=O)C(=O)N2CCCC[C@H]2C(=O)O[C@H]([C@H](C)C[C@@H]2CC[C@H](n3cnnn3)[C@H](OC)C2)CC(=O)[C@H](C)/C=C(\C)[C@@H](O)[C@@H](OC)C(=O)[C@H](C)C[C@H](C)/C=C/C=C/C=C/1C,Potency,PA-1,inactive
same,Potency,SKOV3,inactive
same,Potency,Tov112D,inactive
CNC(=O)c1ccccc1Nc1nc(Nc2ccc(N3CCNCC3)cc2)ncc1Cl,Potency,PA-1,0.316 µM (active)
same,Potency,Tov-21-G,0.355 µM (active)
CN(c1ccccc1CNc1nc(Nc2ccc3c(c2)CC(=O)N3)ncc1C(F)(F)F)S(C)(=O)=O,Potency,PA-1,15.8 µM (active)
same,Potency,Tov-21-G,inactive
same,Potency,Tov112D,25.1 µM (active)
O=C(c1cc2c(cc1F)OC(c1ccc(F)cc1)(c1ccc(Cl)cc1Cl)O2)N1CCOCC1 (configuration not stated),Potency,PA-1,inactive
same,Potency,Tov-21-G,inactive
same,Potency,Tov112D,inactive
COC1=CC(=O)CC(C)C12Oc1cc(OC)cc(O)c1C2=O (configuration not stated),Potency,PA-1,inactive
same,Potency,Tov-21-G,inactive
same,Potency,Tov112D,inactive
CN1CCN(C2CCC(n3cc(-c4ccc(Oc5ccccc5)cc4)c4c(N)ncnc43)CC2)CC1 (configuration not stated),Potency,PA-1,3.55 µM (active)
same,Potency,SKOV3,3.55 µM (active)
same,Potency,[3]; HiBiT,15.7 µM (active)
same,Potency,[3]; Viability,11.1 µM (active)
COc1ccc(CN2C(=O)C(=O)c3cc(S(=O)(=O)N4CCC[C@H]4COc4cccnc4)ccc32)cc1,Potency,PA-1,inactive
same,Potency,Tov-21-G,inactive
same,Potency,Tov112D,inactive
CC(=O)O[C@@](C)(C(=O)/C=C/C(C)(C)O)[C@H]1[C@H](O)C[C@@]2(C)[C@@H]3CC=C4[C@@H](C=C(O)C(=O)C4(C)C)[C@]3(C)C(=O)C[C@]12C,Potency,PA-1,11.2 µM (active)
same,Potency,Tov-21-G,2.82 µM (active)
CCC(O)(C(=O)OCc1ccccc1NC(=O)CCC(=O)O)C(C)O (configuration not stated),Potency,PA-1,inactive
same,Potency,Tov-21-G,inactive
same,Potency,Tov112D,inactive
CC(Oc1ccc2[nH]nc(/C=C/c3cnn(CCO)c3)c2c1)c1c(Cl)cncc1Cl (configuration not stated),Potency,PA-1,6.31 µM (active)
same,Potency,Tov-21-G,3.55 µM (active)
CC(C)[C@@H]1C(=O)N(S(C)(=O)=O)[C@@H]2CCN(C(=O)/C=C/CN3CCCCC3)[C@H]21,Potency,PA-1,inactive
same,Potency,Tov-21-G,inactive
same,Potency,Tov112D,inactive
OC[C@@]1(O)CO[C@@H](OC[C@H]2O[C@@H](Oc3c[nH]c4ccccc34)[C@H](O)[C@@H](O)[C@@H]2O)[C@@H]1O,Potency,PA-1,inactive
same,Potency,Tov-21-G,inactive
same,Potency,Tov112D,inactive
CNC(=O)c1ccccc1Nc1nc(Nc2ccc3c(c2OC)CCC[C@@H](N2CCN(CCO)CC2)C3)ncc1Cl,Potency,PA-1,10 µM (active)
same,Potency,Tov-21-G,10 µM (active)
O=S(=O)(Nc1ccccn1)c1ccc(N=Cc2c(O)[nH]c3ccc4ncsc4c23)cc1,"activity change, negative = cytotoxicity",PA-1,-2.66% [at 11.6 µM]
same,"activity change, negative = cytotoxicity",Tov-21-G,18.8% [at 11.6 µM]
Cc1ccccc1CN1C2=NCCN2C(=O)C2=C1CCN(Cc1ccccc1)C2,Potency,PA-1,inactive
same,Potency,Tov-21-G,inactive
same,Potency,Tov112D,inactive
COc1cc(N2CCOCC2)ccc1Nc1ncc(Cl)c(Nc2ccccc2NS(C)(=O)=O)n1,Potency,PA-1,2.82 µM (active)
same,Potency,Tov-21-G,3.16 µM (active)
CC(=O)c1ccc2c(c1)C(O)C(C(C)(C)O)O2 (configuration not stated),Potency,PA-1,inactive
same,Potency,Tov-21-G,inactive
same,Potency,Tov112D,inactive
CC1CCC2C(C(=O)O)=COC(O[C@@H]3O[C@H](CO)[C@@H](O)[C@H](O)[C@H]3O)C12 (some centres not stated),Potency,PA-1,inactive
same,Potency,Tov-21-G,inactive
same,Potency,Tov112D,inactive
CCC(CC)C(=O)Nc1sc2c(c1C#N)CCC(C(C)(C)CC)C2 (configuration not stated),Potency,PA-1,inactive
same,Potency,Tov-21-G,inactive
same,Potency,Tov112D,inactive
CC(C)=CCC/C(C)=C/CO[C@@H]1O[C@H](CO)[C@@H](O)[C@H](O)[C@H]1O,Potency,PA-1,inactive
same,Potency,Tov-21-G,inactive
same,Potency,Tov112D,inactive
CC1(C)CC[C@]2(C(=O)O[C@@H]3O[C@H](CO)[C@@H](O)[C@H](O)[C@H]3O)CC[C@]3(C)C(=CCC4[C@@]5(C)C[C@@H](O)[C@H](O)C(C)(C)C5CC[C@]43C)C2[C@@H]1O (some centres not stated),Potency,PA-1,inactive
same,Potency,Tov-21-G,inactive
same,Potency,Tov112D,inactive
C=CC1(C)CC(OC(=O)/C(C)=C\COC(C)=O)C(C(=C)C(=O)O)C(O)C1C(=C)CO (configuration not stated),Potency,PA-1,inactive
same,Potency,Tov-21-G,inactive
same,Potency,Tov112D,inactive
C=CC(=O)Nc1cc(Nc2ncc(Cl)c(-c3c[nH]c4ccccc34)n2)c(OC)cc1N(C)CCN(C)C,Potency,PA-1,6.31 µM (active)
same,Potency,Tov-21-G,15.8 µM (active)
same,Potency,Tov112D,15.8 µM (active)
C[C@@H]1O[C@@H](O[C@H]2[C@@H]3C=CO[C@@H](O[C@@H]4O[C@H](CO)[C@@H](O)[C@H](O)[C@H]4O)[C@@H]3[C@@]3(CO)O[C@@H]23)[C@H](OC(=O)/C=C/c2ccccc2)[C@H](O)[C@H]1O,Potency,PA-1,inactive
same,Potency,Tov-21-G,inactive
same,Potency,Tov112D,inactive
Cc1cccc(C)c1OCc1cc(C(=O)N2CCC(c3ccncc3)CC2)no1,Potency,PA-1,inactive
same,Potency,Tov-21-G,inactive
same,Potency,Tov112D,inactive
CCOc1cc(CC(=O)NC(CC(C)C)c2ccccc2N2CCCCC2)ccc1C(=O)O (configuration not stated),Potency,PA-1,inactive
same,Potency,Tov-21-G,inactive
same,Potency,Tov112D,inactive
Cn1c(=O)n(-c2ccc(C(C)(C)C#N)cc2)c2c3cc(C#Cc4cccnc4)ccc3ncc21,Potency,PA-1,0.282 µM (active)
same,Potency,Tov-21-G,0.158 µM (active)

# — PubChem BioAssay (NCATS)
